Screen size: about 13,000 compounds; about 3,200 (25%) showed an effect of 50% or more. The list shows a part of the results.

The test has as its system P. falciparum stage V gametocytes. The arrangement: BacTiter-Glo ATP luminescence viability of purified stage V gametocytes in 384-well plates, per cent inhibition versus DMSO. To be noted: 48 h, 5 µM; inhibitor.
With `Nc1ncc(-c2ccc(F)c(Cl)c2)c(N)n1` [TCMDC-137296], the “% Inhibition” value is given as -16.29%.

In the case of `CNC(=O)c1ccc2nc(C3CC3)n(CC3CCN(S(=O)(=O)c4cccc(Cl)c4)CC3)c2c1` [TCMDC-136189], the “% Inhibition” value is recorded as 88.15%.

On to `CC(C)CCN1CCCN(Cc2ccc(C(=O)NCc3ccc(Cl)cc3)cc2)CC1` [TCMDC-136452], for which the “% Inhibition” value was determined as -12.3%.

`Cc1cc(CN2CCCC(OC(c3ccc(F)cc3)c3ccc(F)cc3)C2)ccc1O` (stereo not shown) [TCMDC-136168]: the “% Inhibition” value is recorded as 43.13%.

As to `CS(=O)(=O)CCNCc1cccc(-c2cc3nccc(Nc4ccc(Oc5ccccc5)cc4)c3cc2Cl)c1` [TCMDC-138462], the “% Inhibition” value is on record as -8.797%.

With `CNCCNCc1ccc(-c2cccc(-c3nc4ccc(C(F)(F)F)cc4[nH]3)c2)cc1` [TCMDC-132826], the “% Inhibition” value was 78.68%.

Turning to `C=CCN1C(=O)CN(S(=O)(=O)c2ccc(-n3nc(C)cc3C)cc2)C1=S` [TCMDC-131799], the “% Inhibition” value worked out at -1.195%.

For `CCCCCN1CCCC1CNS(=O)(=O)c1cccc(C(=O)Nc2cccc(C#N)c2)c1` (stereo not drawn) [TCMDC-133690], the “% Inhibition” value is listed as -52.73%.

In the case of `Cc1cccn2c(=O)c3cc(C(=O)NCCc4ccccc4)c(=N)n(CCCOC(C)C)c3nc12` [TCMDC-125410], the “% Inhibition” value is 68.18%.

With `N#CC(CC(=O)c1ccc(Cl)cc1)c1cccc(F)c1` (stereo not shown) [TCMDC-123760], the “% Inhibition” value was determined as 17.52%.

Consider `c1ccc(CNCc2cccc(-c3ccc(-c4nc5ccccc5[nH]4)cc3)c2)cc1` [TCMDC-132700], for which the “% Inhibition” value is 26.72%.

As for `O=C(Cc1ccccn1)Nc1cccc(-c2cccc(-c3nc4ccc(C(F)(F)F)cc4[nH]3)c2)c1` [TCMDC-132177], the “% Inhibition” value was -14.6%.

As for `CN(C)Cc1ccc(-c2ccc3c(Nc4ccc(Oc5ccccn5)cc4)ccnc3c2)o1` [TCMDC-138425], the “% Inhibition” value turned out to be 93.82%.

`COCCOC(=O)C(=O)c1c(-c2ccccc2)c(-c2ccc(OC)c(OC)c2)c2c3cc(OC)c(OC)cc3ccn12` [TCMDC-125087]: the “% Inhibition” value was determined as 52.27%.

With `COc1ccc2ncc(F)c(CCN3CCC(NCc4ccc5c(c4)CCO5)CC3)c2n1` [TCMDC-135491], the “% Inhibition” value is recorded as 11.83%.

In the case of `Cc1cc(NN=Cc2cccc(F)c2)c2cccc(C)c2n1` [TCMDC-142081], the “% Inhibition” value was found to be -19.79%.

As to `C=CC(C)C1OC(=O)c2cc(OC)cc(OC)c21` (stereo not drawn) [TCMDC-138676], the “% Inhibition” value stood at 102.9%.

On to `Nc1nc(N)c2c(ccc3c2ccn3CCCC(F)(F)F)n1` [TCMDC-138622], for which the “% Inhibition” value is 32.41%.

Turning to `COc1ccc(OC)c(-c2ccc(=O)n(CC(=O)Nc3cccc4ccccc34)n2)c1` [TCMDC-125146], the “% Inhibition” value turned out to be 85.63%.

For `Cc1cc(C2NC(=O)c3ccccc3N2)c(C)n1-c1ccc2c(c1)OCO2` (stereo not shown) [TCMDC-125051], the “% Inhibition” value is listed as 5.355%.

As to `COc1ccc2nccc([C@@H](O)CN3CCC(NC(=O)/C=C/c4cc(F)cc(NC(C)=O)c4)CC3)c2c1` [TCMDC-141030], the “% Inhibition” value is recorded as -4.964%.

On to `CCN(CC)CCN(Cc1ccc(-c2ccc(C(F)(F)F)s2)cc1)C(=O)Cn1c(CCc2cccc(F)c2F)nc(=O)c2ccccc21` [TCMDC-141262], for which the “% Inhibition” value was 57%.

For `CCN1CCN(Cc2c(O)ccc3c(=O)c(Oc4cc(C)cc(C)c4)c(C(F)(F)F)oc23)CC1` [TCMDC-125696], the “% Inhibition” value is on record as 11.78%.

As for `CC(C)(Oc1c(C2CCN(CCCCNC(=O)c3ccc(-c4ccc(C#N)cc4)cc3)CC2)ccc2c1CCCC2)C(N)=O` [TCMDC-134828], the “% Inhibition” value was found to be 39.17%.

Turning to `COc1ccc(-c2ccc(NC(=O)c3ccc(C#N)cc3)cc2)cc1CN(C)CCO` [TCMDC-132521], the “% Inhibition” value is 28.66%.

As for `Fc1cc(Cl)ccc1Nc1ccnc2cc(-c3ccc(CN4CCSCC4)o3)ccc12` [TCMDC-138392], the “% Inhibition” value was 1.462%.

`FC(F)(F)c1cccc(N2CCC(CN3CCC(c4c[nH]c5ccccc45)CC3)CC2)n1` [TCMDC-134280]: the “% Inhibition” value amounted to 19.45%.

`O=C(Nc1ccc(Cl)cc1)c1cc(Cl)cc2[nH]c(C(F)(F)F)nc12` [TCMDC-141586]: the “% Inhibition” value is on record as 55.63%.

Take `NCCCCNc1cc(-c2ccnc(Nc3cccc(Cl)c3)n2)ccn1` [TCMDC-134683]: the “% Inhibition” value stood at 70.36%.

Turning to `CC(=O)Nc1cc(C(=O)Nc2cccc(-c3cccc(-c4nc5c(C)cccc5[nH]4)c3)c2)ccc1C` [TCMDC-137040], the “% Inhibition” value stood at 72.59%.

`Fc1ccc(Nc2n[nH]c(CNC3CCN(Cc4ccc(Cl)c(Cl)c4)CC3)n2)cc1` [TCMDC-138655]: the “% Inhibition” value is -23.76%.

In the case of `CN(C)CCOc1cc(NC(=O)Nc2ccc3c(c2)CCCC3=O)ccc1I` [TCMDC-139187], the “% Inhibition” value was -8.397%.

In the case of `CCn1c(-c2ccccc2)cc2nnc3ccccc3c21` [TCMDC-138220], the “% Inhibition” value is recorded as 3.318%.

As to `O=[N+]([O-])c1cccc(CNCC2CCN(Cc3ccc(-c4ccccc4)cc3)CC2)c1` [TCMDC-141208], the “% Inhibition” value is 17.3%.

Take `Cc1cccc2[nH]c(-c3ccc(-c4ccc(CNC(C)C)cc4)cc3)nc12` [TCMDC-132744]: the “% Inhibition” value is -47.89%.

For the compound `O=C(N/C(=C/c1cccc([N+](=O)[O-])c1)c1nc2ccccc2[nH]1)c1cccc(Br)c1` [TCMDC-123667], the “% Inhibition” value was 25.9%.

Regarding `COc1cccc(CN2CCCC(OC(c3ccccc3)c3ccccc3)C2)c1O` (stereo not drawn) [TCMDC-136385], the “% Inhibition” value is given as -25.83%.

For `Clc1cc(Nc2ncnc3sc(C#Cc4ncc[nH]4)cc23)ccc1OCc1ccccn1` [TCMDC-135429], the “% Inhibition” value is listed as -6.463%.

`OC(COc1ccccc1-c1nc2ccccc2o1)CN1CCCN(CCc2ccccc2)CC1` (stereo not shown) [TCMDC-141430]: the “% Inhibition” value was 28.2%.

On to `C=CCc1cc(Cc2cnc(N)nc2N)cc(CCC)c1O` [TCMDC-138048], for which the “% Inhibition” value turned out to be -56.02%.

The values are drawn from PMC4552634, “A New Set of Chemical Starting Points with Plasmodium falciparum Transmission-Blocking Potential for Antimalarial Drug Discovery” (PLoS ONE, 2015).
